# Assay results: PubChem BioAssay (EPA / NIEHS)
# Where “and” joins values, the source holds several entries; their conditions need not be identical. Equal entries are not always repeated. Records with an inconclusive call do not appear. Some compounds were tested as several samples or in several runs, with calls that do not always agree. Calls of active or inactive are those of the source. The calls were made as follows, unless noted: active = hit-call score of the fitted dose curve at least 0.9, where 1 is the maximum; inactive = score below 0.9.
# Assays:
# [1] = ATG_NF_kB_CIS: Attagene CIS-FACTORIAL HepG2 Assay for human Nuclear Factor Kappa B (NF-kB) (AID 2282991); settings: HepG2 Attagene cis-factorial NF-kB reporter mRNA; actives raise or lower the signal
# Method in brief: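 Fluorescence of labelled RT-PCR products separated by capillary electrophoresis gives reporter mRNA levels from transfected HepG2 cells exposed 24 h; values are fitted in both directions relative to DMSO.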
# [2] = ATG_NRF2_ARE_CIS: Attagene CIS-FACTORIAL HepG2 Assay for human Nuclear Factor Erythroid 2 Related Factor 2 (NFR2) response to Antioxidant Response Elements (ARE) (AID 2282992); settings: HepG2 Attagene ARE/NRF2 reporter, transcription factor activity; actives raise or lower the signal
# Method in brief: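 Multiplexed reporter mRNA profiling in HepG2 after a 24 h chemical exposure. Curves fitted in both directions relative to DMSO negative control.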
# [3] = ATG_Oct_MLP_CIS: Attagene CIS-FACTORIAL HepG2 Assay for human Octamer-Binding Transcription Factor (Oct) (AID 2282993); settings: HepG2 Attagene cis-factorial Oct reporter, mRNA; actives raise or lower the signal
# Method in brief: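 HepG2 cells transiently transfected with cis-element-driven reporter transcription units (endogenous TF activity); 24 h compound exposure. Reporter mRNA quantified by RT-PCR, 6-FAM labelling, HpaI digestion and capillary electrophoresis; bidirectional fit versus DMSO baseline.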
# [4] = BSK_3C_TissueFactor: BioMAP Diversity Plus: 3C Assay for Tissue Factor Biomarker Activity (AID 2282997); settings: BioMAP 3C HUVEC, tissue factor biomarker readout; actives raise or lower the signal
# Method in brief: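 Dosing of human umbilical vein endothelial cells preceded a 24 h incubation. Tissue Factor was then read by ELISA, with increases and decreases both scored relative to DMSO controls.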
# [5] = BSK_3C_VCAM1: BioMAP Diversity Plus: 3C Assay for Vascular cell adhesion molecule 1 (VCAM1) Biomarker Activity (AID 2282999); settings: BioMAP 3C HUVEC, VCAM1 ELISA, cytokine-stimulated; actives raise or lower the signal
# Method in brief: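 Human umbilical vein endothelial cells (3C system), biomarker read by ELISA 24 h after dosing; bidirectional fit against DMSO baseline. Cytotoxicity tracked by SRB total-protein staining in parallel cultures at biomarker time.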
# [6] = BSK_4H_Eotaxin3: BioMAP Diversity Plus: 4H Assay for Eotaxin 3 Biomarker Activity (AID 2283000); settings: primary human endothelial cells (HUVEC); actives raise or lower the signal;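 as to outcome: CCL26 protein level quantified by ELISA in parallel with SRB cytotoxicity check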
# Method in brief: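 Human umbilical vein endothelial cells (BSK_4H system) dosed with test chemical; Eotaxin-3 (CCL26) measured by ELISA 24 h after dosing. Bidirectional curve fitting relative to DMSO negative control as baseline.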
# [7] = molecular target: human Peroxisome Proliferator-activated Receptor alpha (PPARa), PPARA (gene 5465) (UniProt Q07869); assay: ATG_PPARa_TRANS: Attagene TRANS-FACTORIAL HepG2 Assay for human Peroxisome Proliferator-activated Receptor alpha (PPARa) (AID 2283001; active = hit-call score of the fitted dose curve at least 0.9, where 1 is the maximum)
# Method in brief: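 HepG2 cells transiently transfected with multiplexed GAL4-UAS reporters driven by exogenous chimeric NR-Gal4 proteins; reporter mRNA measured after 24 h dosing. Read-out by RT-PCR, 6-FAM labelling, HpaI digestion and capillary electrophoresis; gain of signal versus DMSO.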
# [8] = molecular target: Cellular tumor antigen p53 (Homo sapiens) (UniProt P04637); assay: ATG_p53_CIS: Attagene CIS-FACTORIAL HepG2 Assay for human p53 Transcription Factor (AID 2282994); settings: HepG2 p53 cis-element reporter, Attagene mRNA; actives raise or lower the signal
# Method in brief: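 Multiplexed reporter mRNA assay in human HepG2 liver cells; cis-regulated units report endogenous factor activity. Values come from bidirectional curve fitting against DMSO negative control after 24 h treatment.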
# [9] = molecular target: human Peroxisome Proliferator-activated Receptor delta (PPARd), PPARD (gene 5467) (UniProt Q03181); assay: ATG_PPARd_TRANS: Attagene TRANS-FACTORIAL HepG2 Assay for human Peroxisome Proliferator-activated Receptor delta (PPARd) (AID 2283002; active = hit-call score of the fitted dose curve at least 0.9, where 1 is the maximum)
# Method in brief: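 Read-out: reporter mRNA induction, quantified by fluorescent RT-PCR products resolved by capillary electrophoresis. Human HepG2 liver cells carried transiently transfected Gal4-UAS reporter constructs with chimeric NR-Gal4 fusions. Cells were dosed for 24 h; DMSO served as baseline.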
# [10] = BSK_3C_uPAR: BioMAP Diversity Plus: 3C Assay for Urokinase-type plasminogen activator receptor (uPAR) Biomarker Activity (AID 2282998); settings: BioMAP 3C HUVEC, uPAR biomarker ELISA; actives raise or lower the signal
# Method in brief: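 Primary human umbilical vein endothelial cells, 3C system; surface uPAR measured by ELISA 24 h after dosing. Cytotoxicity via SRB total protein in parallel cultures; bidirectional fit against DMSO.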
# Sequence of human Peroxisome Proliferator-activated Receptor alpha (PPARa), PPARA (gene 5465) (Q07869 whole entry, looked up, the tested form may be a part): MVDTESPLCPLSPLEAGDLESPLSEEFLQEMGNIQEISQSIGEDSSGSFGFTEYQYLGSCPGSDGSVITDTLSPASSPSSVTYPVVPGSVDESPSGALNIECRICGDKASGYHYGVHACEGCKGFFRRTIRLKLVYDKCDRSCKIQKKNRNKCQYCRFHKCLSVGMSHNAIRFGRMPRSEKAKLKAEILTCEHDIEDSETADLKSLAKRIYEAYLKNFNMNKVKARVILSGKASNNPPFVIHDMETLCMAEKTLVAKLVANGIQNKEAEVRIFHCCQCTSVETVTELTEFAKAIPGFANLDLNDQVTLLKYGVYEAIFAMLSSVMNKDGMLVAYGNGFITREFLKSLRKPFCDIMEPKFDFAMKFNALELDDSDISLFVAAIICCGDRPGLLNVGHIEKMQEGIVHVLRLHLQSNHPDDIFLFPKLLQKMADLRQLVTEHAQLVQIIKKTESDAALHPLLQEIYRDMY
# Sequence of human Peroxisome Proliferator-activated Receptor delta (PPARd), PPARD (gene 5467) (Q03181 whole entry, looked up, the tested form may be a part): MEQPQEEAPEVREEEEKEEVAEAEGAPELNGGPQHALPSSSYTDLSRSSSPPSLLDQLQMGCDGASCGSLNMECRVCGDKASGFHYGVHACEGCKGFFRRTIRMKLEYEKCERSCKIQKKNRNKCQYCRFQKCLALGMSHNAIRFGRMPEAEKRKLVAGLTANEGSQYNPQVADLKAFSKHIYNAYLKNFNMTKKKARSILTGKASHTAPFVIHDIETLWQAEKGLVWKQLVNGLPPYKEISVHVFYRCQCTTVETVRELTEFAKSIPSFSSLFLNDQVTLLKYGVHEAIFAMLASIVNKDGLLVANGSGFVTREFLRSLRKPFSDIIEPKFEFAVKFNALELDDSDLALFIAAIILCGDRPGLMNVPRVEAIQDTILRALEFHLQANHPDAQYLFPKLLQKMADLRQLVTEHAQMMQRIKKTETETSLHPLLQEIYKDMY
# Sequence of Cellular tumor antigen p53 (Homo sapiens) (P04637 whole entry, looked up): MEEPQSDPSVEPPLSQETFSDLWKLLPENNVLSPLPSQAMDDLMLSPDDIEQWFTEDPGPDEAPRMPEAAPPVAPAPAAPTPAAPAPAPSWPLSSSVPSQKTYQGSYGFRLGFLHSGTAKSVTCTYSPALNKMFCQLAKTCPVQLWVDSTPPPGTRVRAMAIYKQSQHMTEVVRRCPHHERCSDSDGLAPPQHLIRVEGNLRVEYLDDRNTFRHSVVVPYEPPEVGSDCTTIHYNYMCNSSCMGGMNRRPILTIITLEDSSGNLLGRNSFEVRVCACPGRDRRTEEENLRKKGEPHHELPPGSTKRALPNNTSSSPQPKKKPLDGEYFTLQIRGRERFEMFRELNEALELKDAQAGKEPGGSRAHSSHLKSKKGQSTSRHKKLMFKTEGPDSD
smiles,measurement,setting,value
CCCCC=O,outcome,[1],inactive
same,outcome,[2],inactive
same,outcome,[3],inactive
same,outcome,[4],inactive
same,outcome,[5],inactive
same,outcome,[6],inactive
same,outcome,[7],inactive
Cc1cc(C(C)(C)C)c(O)c(C(C)(C)C)c1,outcome,[1],inactive
same,AC50,[2],57.7 µM (active) and 60 µM (active)
same,AC50,[3],33.4 µM (active) and 89.4 µM (active)
same,outcome,[8],inactive
same,outcome,[9],inactive
OCC(CO)(CBr)CBr,outcome,[1],inactive
same,outcome,[2],inactive
same,outcome,[3],inactive
same,outcome,[4],inactive
same,outcome,[5],inactive
same,outcome,[6],inactive
CC(C)[C@@H]1CC[C@@H](C)C[C@H]1O,outcome,[1],inactive
same,outcome,[2],inactive
same,outcome,[3],inactive
same,outcome,[7],inactive
same,outcome,[9],inactive
CCO[Si](C)(C)OCC,outcome,[1],inactive
same,outcome,[2],inactive
same,outcome,[3],inactive
same,outcome,[8],inactive
same,outcome,[9],inactive
O=CC(F)(F)C(F)(F)C(F)(F)C(F)F,outcome,[1],inactive
same,outcome,[2],inactive
same,outcome,[3],inactive
same,outcome,[8],inactive
same,outcome,[9],inactive
CC1CCC(C(=O)O)CC1 (configuration not stated),outcome,[1],inactive
same,outcome,[2],inactive
same,outcome,[3],inactive
same,outcome,[8],inactive
same,outcome,[9],inactive
O=C(O)CN(CCCN(CC(=O)O)CC(=O)O)CC(=O)O,outcome,[1],inactive
same,AC50,[2],6.54 µM (active)
same,outcome,[3],inactive
same,outcome,[8],inactive
same,outcome,[7],inactive
same,outcome,[9],inactive
FC(F)(F)C1(F)C(F)(F)C(F)(F)C(F)(F)C1(F)F,outcome,[1],inactive
same,outcome,[2],inactive
same,outcome,[3],inactive
same,outcome,[8],inactive
same,outcome,[9],inactive
C=CCOCC(CO)(CO)CO,outcome,[1],inactive
same,outcome,[2],inactive
same,outcome,[3],inactive
same,outcome,[8],inactive
same,outcome,[9],inactive
O=C1Cc2ccccc2N1c1c(Cl)cccc1Cl,outcome,[1],inactive
same,AC50,[2],23.2 µM (active)
same,outcome,[3],inactive
same,outcome,[9],inactive
CCO[Si](CCC1CCC2OC2C1)(OCC)OCC (configuration not stated),outcome,[1],inactive
same,outcome,[2],inactive
same,outcome,[3],inactive
same,outcome,[7],inactive
same,outcome,[9],inactive
CCCCC(CC)C(=O)OCCOCCOCCOCCOC(=O)C(CC)CCCC (configuration not stated),outcome,[1],inactive
same,AC50,[2],100 µM (active)
same,outcome,[3],inactive
same,outcome,[4],inactive
same,outcome,[5],inactive
same,outcome,[6],inactive
same,outcome,[7],inactive
O=C(OC(=O)C(F)(F)C(F)(F)F)C(F)(F)C(F)(F)F,outcome,[1],inactive
same,outcome,[2],inactive
same,outcome,[3],inactive
same,outcome,[8],inactive
same,outcome,[9],inactive
CCCCCCCCCCCC,outcome,[1],inactive
same,outcome,[2],inactive
same,outcome,[3],inactive
same,outcome,[4],inactive
same,outcome,[5],inactive
same,AC50,[6],30.2 µM (active)
same,outcome,[6],inactive
same,outcome,[7],inactive
NNc1nc(-c2ccc([N+](=O)[O-])cc2)cs1,outcome,[1],inactive
same,AC50,[2],1.95 µM (active)
same,outcome,[3],inactive
same,outcome,[8],inactive
same,outcome,[9],inactive
Clc1ccc2c(Cl)ccnc2c1,outcome,[1],inactive
same,AC50,[2],3.21 µM (active)
same,outcome,[3],inactive
same,outcome,[8],inactive
same,outcome,[9],inactive
Cc1cc(=O)oc2cc(O)ccc12,outcome,[1],inactive
same,outcome,[2],inactive
same,outcome,[3],inactive
same,outcome,[8],inactive
same,outcome,[9],inactive
CCCCCCCC(OC)OC,outcome,[1],inactive
same,outcome,[2],inactive
same,outcome,[3],inactive
same,outcome,[8],inactive
same,outcome,[9],inactive
Nc1cc(Cl)c(-c2cc(Cl)c(N)cc2Cl)cc1Cl,outcome,[1],inactive
same,AC50,[2],12.5 µM (active)
same,AC50,[3],11.1 µM (active)
same,outcome,[8],inactive
same,outcome,[9],inactive
O=C(O)c1cccc(C(=O)O)n1,outcome,[1],inactive
same,outcome,[2],inactive
same,outcome,[3],inactive
same,outcome,[8],inactive
same,outcome,[9],inactive
CCOC=C(C(=O)OCC)C(=O)OCC,outcome,[1],inactive
same,outcome,[2],inactive
same,outcome,[3],inactive
same,outcome,[8],inactive
same,outcome,[9],inactive
FC(OC(F)(F)C(F)(F)C(F)(F)F)C(F)(F)F (configuration not stated),outcome,[1],inactive
same,outcome,[2],inactive
same,outcome,[3],inactive
same,outcome,[8],inactive
same,outcome,[9],inactive
FCOC(C(F)(F)F)C(F)(F)F,outcome,[1],inactive
same,outcome,[2],inactive
same,outcome,[3],inactive
same,outcome,[9],inactive
CCCCCCCCCCCCCCC,outcome,[1],inactive
same,outcome,[2],inactive
same,outcome,[3],inactive
same,outcome,[4],inactive
same,outcome,[5],inactive
same,outcome,[6],inactive
same,outcome,[9],inactive
c1ccc(CNc2ncnc3c2ncn3C2CCCCO2)cc1 (configuration not stated),outcome,[1],inactive
same,AC50,[2],19.8 µM (active)
same,outcome,[3],inactive
same,outcome,[8],inactive
same,outcome,[9],inactive
c1cc2cccc3c4cccc5cccc(c(c1)c23)c54,outcome,[1],inactive
same,AC50,[2],19.8 µM (active)
same,outcome,[3],inactive
same,outcome,[8],inactive
same,outcome,[9],inactive
CC(C)(c1ccc(Oc2ccc(N)cc2)cc1)c1ccc(Oc2ccc(N)cc2)cc1,outcome,[1],inactive
same,AC50,[2],3.71 µM (active)
same,outcome,[3],inactive
same,outcome,[8],inactive
same,outcome,[9],inactive
COC1=CC(=O)C[C@@H](C)[C@]12Oc1c(Cl)c(OC)cc(OC)c1C2=O,AC50,[1],25.6 µM (active)
same,outcome,[2],inactive
same,outcome,[3],inactive
same,outcome,[4],inactive
same,outcome,[10],inactive
same,outcome,[5],inactive
same,outcome,[6],inactive
same,outcome,[9],inactive
CCCCCCCCC(C)=O,outcome,[1],inactive
same,outcome,[2],inactive
same,outcome,[3],inactive
same,outcome,[8],inactive
same,outcome,[9],inactive
CCN(CC)CC,outcome,[2],inactive
same,outcome,[3],inactive
same,outcome,[8],inactive
same,outcome,[7],inactive
same,outcome,[9],inactive
CC(=O)Nc1ccc(O)cc1,outcome,[3],inactive
same,outcome,[4],inactive
same,outcome,[5],inactive
same,outcome,[6],inactive
same,outcome,[9],inactive
O=C(CCCN1CCC(O)(c2ccc(Cl)cc2)CC1)c1ccc(F)cc1,AC50,[3],47.9 µM (active)
same,AC50,[8],46.2 µM (active)
same,AC50,[4],15.6 µM (active)
same,outcome,[5],inactive
same,outcome,[6],inactive
same,outcome,[7],inactive
Oc1ccc(Cc2ccccc2O)cc1,AC50,[2],81 µM (active)
same,outcome,[3],inactive
same,outcome,[8],inactive
same,outcome,[4],inactive
same,outcome,[10],inactive
same,outcome,[5],inactive
same,AC50,[6],0.149 µM (active)
same,outcome,[6],inactive
same,outcome,[9],inactive
